Compounds with a hit are over-represented: about 3.3% of the library has one in this group of screens.
HTT aggregate = qHTS Multiplex Assay to Identify Dual Action Probes in a Cell Model of Huntington: Aggregate Formation (GFP); AID 1688, 2009; Potency, µM (series often up to 46.1 µM), for the others: top-dose activity change, negative = inhibition, usual class: inhibitors; PC12 HttQ103-GFP aggregates, Acumen cytometry, 40 h; 1.1% of 220,000 active; further: potency means the concentration at half of the fitted maximal effect; on the % scale 0 is the no-effect control and ±100 the full control effect; nearly all actives have a fitted effect of over 60% in size
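Huntingtin Q103 exon 1–GFP aggregates in induced PC12 cells (100 nM tebufenozide) were quantified by cytometry from lysates, with compounds dosed in titration.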
PNC assembly inh = High Content Assay for Compounds that inhibit the Assembly of the Perinucleolar Compartment; activity change (PNC), negative = inhibition, % at 10 µM; AID 2417, 2010; 3.1% of 140,000 active; PC3M PTB-GFP, PNC prevalence imaging, 16 h; active compounds read low;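 active means readout at or below -70, meaning at least 70% loss of cells showing the perinucleolar compartment, a nuclear body marking cancer cells; inconclusive means readout between -30 and a set limit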;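 further: plate controls were DMSO wells for no effect and camptothecin positive control wells for full effect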
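Compounds are pinned in duplicate onto adhered PC3M cells stably expressing GFP-tagged PTB and incubated 16 h at 37 C. Cells are then fixed, nuclei stained with Hoechst, and PNC-positive cells counted.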
ALOX12 inhib = qHTS Assay for Inhibitors of 12-hLO (12-human lipoxygenase) | 0.12% of 150,000 active | Polyunsaturated fatty acid lipoxygenase ALOX12 (Homo sapiens), P18054 | purified 12-hLO, xylenol orange hydroperoxide absorbance | Potency, µM (series often up to 57.1 µM), without a hit: top-dose activity change, negative = inhibition, most hits filed as inhibitors; further: potency means the concentration at half of the fitted maximal effect; on the % scale 0 is the no-effect control and ±100 the full control effect; nearly all actives have a fitted effect of over 55% in size
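Purified human 12hLO (150 nM), preincubated 15 min with compound, then 40 uM arachidonic acid for 30 min, room temperature, Hepes pH 7.0 with 0.01% Triton X-100. Hydroperoxide detected by ferrous iron/xylenol orange; 573/405 nm absorbance ratio gives reaction progress.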
NPSR antag = qHTS Assay for Antagonists of the Neuropeptide S Receptor: cAMP Signal Transduction. Q6W5P4. CHO-NPSR cells, cAMP TR-FRET, antagonist mode. Potency, µM (highest dose often 38.3 µM), for inactives: at the top dose activity change, negative = inhibition, most hits filed as inhibitors. 1% of 220,000 active; further: potency means the concentration at half of the fitted maximal effect; on the % scale 0 is the no-effect control and ±100 the full control effect; nearly all actives have a fitted effect of over 50% in size
Target sequence (Q6W5P4 whole entry, looked up): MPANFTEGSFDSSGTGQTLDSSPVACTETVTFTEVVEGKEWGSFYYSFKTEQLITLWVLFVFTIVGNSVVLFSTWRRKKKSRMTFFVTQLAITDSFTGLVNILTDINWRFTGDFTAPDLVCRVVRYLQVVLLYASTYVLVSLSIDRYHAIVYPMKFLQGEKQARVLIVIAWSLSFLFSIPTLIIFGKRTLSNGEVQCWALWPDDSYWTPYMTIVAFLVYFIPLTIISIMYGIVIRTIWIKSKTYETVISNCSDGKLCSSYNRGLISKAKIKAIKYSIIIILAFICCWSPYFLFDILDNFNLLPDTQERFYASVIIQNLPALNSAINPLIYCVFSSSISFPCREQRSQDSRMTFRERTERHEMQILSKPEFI
HTT cytoprotect = qHTS Multiplex Assay to Identify Dual Action Probes in a Cell Model of Huntington: Cytoprotection (ATP); PC12 HTT-Q103 induced, cytoprotection, ATP luminescence, 40 h; Potency, µM (doses to about 56.4 µM), without a hit: cytoprotection (ATP increase), most hits filed as activators; 0.14% of 230,000 active; AID 1471, 2008; further: potency means the concentration at half of the fitted maximal effect; % of control where 0% means no effect; nearly all actives have a fitted effect of over 45% in size
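ATP quantification (ATPlite) reports survival of PC12 cells in which tebufenozide, 100 nM final, switches on Htt exon 1 with 103 glutamines linked to GFP; compounds are titrated.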
IMPase inh = qHTS Assay for Identifying the Cell-Membrane Permeable IMPase Inhibitors. inhibition (IP1 accumulation), % at 46.1 µM. 120,000 tested, under 10 active. CHO-M1 cells, IP1 accumulation, HTRF TR-FRET ratio. Inositol monophosphatase 1 (Rattus norvegicus), P97697; active means well fitted curve in the direction sought with a large enough effect in the signal ratio, not every such curve was filed as active; inconclusive means small, poorly fitted or top-dose-only effect, or a change in a side signal; inactive means no such curve, though single readings can be large or run the other way; the % refers to the signal ratio;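 further: cells stimulated with carbachol in lithium chloride buffer; plate controls were DMSO basal wells for no effect and reference inhibitor wells for full effect; higher means more IMPase inhibition seen as more IP1 and lower FRET ratio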
Target sequence (P97697 whole entry, looked up): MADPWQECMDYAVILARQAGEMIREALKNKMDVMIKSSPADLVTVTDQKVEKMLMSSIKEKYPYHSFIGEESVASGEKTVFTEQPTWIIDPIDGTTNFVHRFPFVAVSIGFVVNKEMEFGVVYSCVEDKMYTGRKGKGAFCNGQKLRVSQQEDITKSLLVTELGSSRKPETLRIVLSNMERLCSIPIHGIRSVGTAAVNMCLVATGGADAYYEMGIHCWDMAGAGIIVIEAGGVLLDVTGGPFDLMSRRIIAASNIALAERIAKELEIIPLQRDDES
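The IP-One HTRF competitive assay in carbachol-stimulated CHO-M1 cells quantifies cellular IP1. Compounds spanned up to 46 uM final, and activity is expressed as AC50 from concentration-response fits of the ratio and donor data.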
The depositor's hits bear a star; ? = inconclusive; . = no result shown; [ ] = another dose, or the depositor's remark. Unless noted, the call rests on the fitted dose curve; in most records, active means well fitted curve in the direction sought with a large enough effect; inconclusive means small, poorly fitted or top-dose-only effect, or another doubt; inactive means no such curve, though single readings can be large; an effect the other way counts as inactive or inconclusive.

SMILES | HTT aggregate | PNC assembly inh | ALOX12 inhib | NPSR antag | HTT cytoprotect | IMPase inh
COc1ccc(CN2CCN(C(=O)c3cc(OC)c(OC)c(OC)c3)CC2)cc1OC | 5% | -100* | -3% | -4%[46.1 µM] | 7% | 1
COC(=O)c1c(N)n(-c2ccc(OC)c(Cl)c2)c2nc3ccccc3nc12 | . | . | . | . | . | 4
Fc1ccc(C(CCCn2nnc(-c3cccnc3)n2)c2ccc(F)cc2)cc1 | 13µM* | ? | -12% | ? | -92% | 21
CCC(=O)N1CCN(c2ccc(Cl)cc2NC(=O)Cc2ccc(Cl)cc2)CC1 | -23% | -82* | -2% | ? | -10%[10 µM] | 17
O=C(CC(c1ccccc1)c1cc(Br)ccc1O)NCC1(c2ccccc2)CCCC1 (stereo not drawn) | . | . | . | . | . | 9
Cc1ccc(N2CCOCC2)c2c1C(=O)c1ccccc1C2=O | -14% | -3 | -2% | -14% | -17%[10 µM] | .
N#CC1=C(N)SC(N)=C(C#N)C1CCC1CCCCC1 | 0.89µM* | -28 | ? | -1%[46.1 µM] | 10%[10 µM] | -8
O=C(O)c1cccc(NS(=O)(=O)c2ccc(C3CCCCC3)cc2)c1 | . | . | . | 10% | . | .
CCOC(=O)c1c(C)n(C)c2cc(CN(C)C)c(O)c(S(=O)(=O)c3ccccc3)c12 | -14%[9.22 µM] | . | . | -5% | -11%[10 µM] | .
OCCCNc1cc(-c2ccnc(Nc3cccc(Cl)c3)n2)ccn1 | 0.71µM* | . | . | 11% | -5%[10 µM] | .
Cc1nc(N)c(C#N)c(-c2cccnc2)c1C | 6.3µM* | ? | 1% | -10%[46.1 µM] | 1%[10 µM] | -6
Fc1ccc(CN(Cc2ccccc2)C(c2cccs2)c2nnnn2C2CCCCC2)cc1 (stereo not drawn) | 25µM* | ? | -1% | -15%[46.1 µM] | -2% | 9
CCOc1cc(NC(=S)Nc2cccc(OC)c2)c(OCC)cc1NC(=O)C(C)C | ? | -106* | -26% | -16%[46.1 µM] | -22% | 17
COc1cc(Cn2c(-c3nonc3N)nc3ccccc32)ccc1C | 0% | ? | -6% | 6%[46.1 µM] | -61% | 14
O=C(c1csnn1)N1CCC[C@@]2(CCN(Cc3ccccc3)C2)C1 | . | . | 3% | . | ? | .
C/C(=N\NC(=O)Nc1ccccc1)c1ccc2ccccc2c1 | 4% | 6 | 2% | 4% | 12%[10 µM] | .
Cn1c(O)c(N=N/C(=N/c2ccccn2)c2ccccn2)c2cc(Br)ccc21 | . | . | -11% | . | . | .
C#CC(=O)N(c1ccc(OC)c(OC)c1)C(C(=O)NC1CCCC1)c1cccs1 (stereo not drawn) | ? | ? | -2% | 13µM* | 1%[10 µM] | -2[1.84 µM]
CN(CCOc1ccc(-c2ccn(S(=O)(=O)c3cccc4ccccc34)n2)cc1)c1ccccn1 | 5% | -89* | -2% | -13%[46.1 µM] | 21%[10 µM] | 4[1.84 µM]
CC(N)(C(=O)O)c1ccc(S(=O)(=O)O)cc1 (stereo not drawn) | . | . | . | . | -16% | .
O=C(N/N=C/c1c[nH]c2ccccc12)c1[nH]c2ccc(Br)cc2c1-c1ccccc1 | -9% | -112* | -8% | -43% | -62%[1.9 µM] | -1
COc1c2c(nc3ccccc13)O[C@@H]([C@@](C)(O)CO)C2 | . | . | 5% | . | 0%[1.9 µM] | -2
CCCN1C(=O)SC(CC(=O)Nc2ccc(C)cc2)C1=O (stereo not drawn) | 21% | -100* | -6% | -3%[46.1 µM] | 10%[10 µM] | 10
COC(=O)N1C(c2ccccc2)=Cc2ccccc2C1CC(C)=O (stereo not drawn) | . | . | 7%[11.4 µM] | . | ? | .
CO/N=C\[C@@H](NS(=O)(=O)c1ccc(C)cc1)[C@H](C)/C=C\CC(=O)OC | . | . | . | . | -76%[10 µM] | .
SMILES | HTT aggregate | PNC assembly inh | ALOX12 inhib | NPSR antag | HTT cytoprotect | IMPase inh
C=CCON/C(CCC)=C1\C(=O)CC(C)(C)CC1=NC | -7%[9.22 µM] | . | . | -21% | 8%[10 µM] | .
CC1(C)CC(=O)C(Sc2ccccc2[N+](=O)[O-])=C(O)C1 | 0% | -83* | -6% | 3% | . | .
O=C(NNC(=O)c1cc(OCC(F)(F)F)ccc1OCC(F)(F)F)c1cccc(C(F)(F)F)c1 | ? | -84* | -1% | -18%[46.1 µM] | 4%[10 µM] | -1[1.84 µM]
Cc1cnc(CNc2cc(-c3ccoc3)ncn2)cn1 | . | . | -2% | . | -5% | .
COc1ccccc1C(C)NCC(=O)Nc1ccccc1C(F)(F)F (stereo not drawn) | -1% | -116* | 8% | -11% | -17%[10 µM] | .
O=C(c1cccc(F)c1)N1CCC2(CCN(Cc3cc(C(F)(F)F)cc(C(F)(F)F)c3)CC2)CC1 | . | . | 4% | . | -6% | .
O=C(NNc1nc2ccc(F)cc2s1)c1cccc(F)c1 | 13µM* | . | . | -7% | . | .
Cc1oc2c(c1C(=O)NCc1cccnc1)C(=O)c1ccccc1C2=O | 3.5µM* | . | . | ? | -97%[10 µM] | .
CC(C)(C)c1ccccc1OCCOCCNCc1ccccc1 | 18µM* | 6 | -12% | -22% | 21%[10 µM] | .
CCCn1c(-c2ccc(F)cc2)nc2c(NCCN3CCSCC3)nc(C)nc21 | . | . | -5% | . | -36% | .
Cc1ccc(NC(=S)NC2CCN(Cc3ccccc3)CC2)cc1 | 9% | -119* | -2% | 8% | . | .
COc1ccc([N+](=O)[O-])cc1NCc1ccco1 | 14%[9.22 µM] | . | . | -5% | -3%[10 µM] | .
C(#Cc1ccc(C#CCN2CCCC2)cc1)CN1CCCC1 | -5% | -90* | 6% | 0%[46.1 µM] | 5%[10 µM] | 1
CC(/C=N/n1c(-c2cc(C)[nH]n2)n[nH]c1=S)=C\c1ccco1 | 10%[9.22 µM] | . | . | ? | 6%[10 µM] | .
COc1cccc(Oc2nnnn2-c2ccccc2)c1 | 7% | -9 | -11% | -11%[46.1 µM] | -27% | 4
O=C(O)c1ccccc1C(=O)Nc1cccc([N+](=O)[O-])c1 | -17%[9.22 µM] | . | . | -22% | 10%[10 µM] | .
COc1ccc(-c2cnnc(CCCn3ccnc3-c3ccccc3)n2)cc1 | . | . | . | . | -14%[10 µM] | .
CC(=O)N1CCN(c2ccc(NCc3ccc(C)cc3)cc2)CC1 | 22% | ? | 18µM* | -7%[46.1 µM] | -17%[10 µM] | 6
O=C(/C=C/c1ccccc1Cl)c1ccccc(=O)c1O | ? | 3 | ? | 10µM* | . | .

Screens from PubChem.
